The text below walks through data of PubChem BioAssay AID493011 (Sanford-Burnham Center for Chemical Genomics, 2011).

Where “and” joins values, the source holds several entries; their conditions need not be identical. Equal values may be shown once. Hit rate of the full screen: of about 330,000 compounds, about 1,400 (0.42%) were called active. For the sample, actives were picked, then their nearest neighbours and some compounds at random. Unmarked numbers belong to inactive results.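 How the source made its calls: active means at least 40% inhibition at 20 µM here, with at most 30% in a related deaminase screen; inactive means the rest.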

One may read the inhibition as the drop in the measured response relative to a control, in per cent.

In the test the target is DNA dC->dU-editing enzyme APOBEC-3A (Homo sapiens) (UniProt P31941). The test can be described thus: APOBEC3A ssDNA deaminase inhibitors, primary screen, selectivity assay for APOBEC3G inhibitor project, biochemical, FAM/TAMRA oligo cleavage fluorescence (AID 493011).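 Further: plate controls were A3A with DMSO for no effect and wells lacking A3A enzyme for full effect.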 The settings on record: recombinant A3A, FAM/TAMRA ssDNA deamination fluorescence; at 20 µM; active compounds read high.
Sequence of DNA dC->dU-editing enzyme APOBEC-3A (Homo sapiens) (P31941 whole entry, looked up): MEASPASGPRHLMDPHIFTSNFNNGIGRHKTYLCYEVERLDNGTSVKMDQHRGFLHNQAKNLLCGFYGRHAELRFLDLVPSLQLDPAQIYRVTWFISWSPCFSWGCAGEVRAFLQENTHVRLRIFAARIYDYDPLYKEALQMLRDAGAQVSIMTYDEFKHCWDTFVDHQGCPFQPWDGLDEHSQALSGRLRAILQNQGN
Take `O=C(c1n[nH]c2c1CCC2)N1CCCC(Nc2cccc(F)c2)C1` (stereo unspecified): the inhibition was -3.42%.

As for `COc1cc(C)c(Cl)cc1S(=O)(=O)n1ccnc1`, the inhibition was -3.09%.

`CCOc1cccc(OCCCOc2cccc3cccnc23)c1`: the inhibition is 0.036%.

`CCN(CC)c1ccc([N+](=O)[O-])cc1C(=O)O`: the inhibition was 3.17%.

As to `CSc1ccccc1NC(=O)c1cnc2sc(C)cn2c1=O`, the inhibition was 0.854%.

Take `C[N+](C)(C)CCNC(=O)c1cc[n+](Cc2ccccc2)c(/C=N/O)c1`: the inhibition was 77.9% (active).

Consider `CO/N=C(\C(=O)N[C@@H]1C(=O)N2C(C(=O)O)=C(COC(C)=O)CS[C@H]12)c1csc(N)n1` (stereo in doubt), for which the inhibition was 2.73% and 21.9% and -0.539%.

Turning to `Cc1ccc(C2=C/C(=C\c3cccnc3)C(=O)O2)cc1`, the inhibition was 42.5% (active).

As for `COc1ccc(S(=O)(=O)N2CCCC(C(=O)Nc3ccc(NC(=O)c4ccccn4)cc3)C2)cc1` (stereo unspecified), the inhibition is 0.311%.

Turning to `O=C(Nc1ccc(N2CCOCC2)c(Cl)c1)c1ccc(S(=O)(=O)N2CCOCC2)cc1`, the inhibition was 2.6%.

As to `CN(c1ccccc1)S(=O)(=O)c1cc(C(=O)Nc2nc3ccccc3[nH]2)ccc1Cl`, the inhibition is 2.16%.

Take `CC1(C)CC(=O)C(N=Nc2ccc(S(=O)(=O)N3CCCCCC3)cc2)=C(O)C1`: the inhibition is -0.085%.

Regarding `CC(C)(CSc1nncn1/N=C/c1ccco1)NS(=O)(=O)c1ccc(Cl)cc1`, the inhibition was 5.18%.

Consider `CCN(CC(=O)NCc1cccs1)c1nnnn1-c1ccccc1`, for which the inhibition was -3.14%.

`CSc1nnc(SCc2nc3sc(C(=O)O)c(C)c3c(=O)[nH]2)s1`: the inhibition was 65.8% (active).

In the case of `COc1ccc(NC(=O)CSc2nc(C)cs2)cc1`, the inhibition is 3.79%.

With `Cc1ccc(NC(=O)c2cc([N+](=O)[O-])ccc2Cl)c(O)c1`, the inhibition was 1.45%.

On to `CCCc1nnc(SCC(=O)N2C(C)CCCC2C)n1CC` (stereo unspecified), for which the inhibition is 0.831%.

Consider `CC(C)CNC(=O)CC(c1ccccc1)c1c(O)ccc2ccccc12` (stereo unspecified), for which the inhibition is -1.51%.

`CC[n+]1c(C)n(-c2ccccc2)c2ccc(NC(C)=O)cc21`: the inhibition was 60% (active).

`Cc1cccc(CCNS(=O)(=O)c2ccc(S(=O)(=O)NC3CCCC3)cc2)c1`: the inhibition was -4.37%.

With `CC1CCN(S(=O)(=O)c2ccc(S(=O)(=O)NCc3ccco3)cc2)CC1`, the inhibition is -4.88%.

With `CS(=O)(=O)NCc1ccc(C(=O)NCc2ccccc2)cc1`, the inhibition is -3.29%.

In the case of `CCCn1c(SCC(=O)N2CCc3ccccc32)nnc1-c1ccncc1`, the inhibition is -1.68%.

Take `CC[C@]12c3[nH]c4cc(CCC(=O)N(C)C)ccc4c3CCN1C(=O)[C@@H](CC(=O)NCc1ccco1)C[C@@H]2C(=O)N1CCN(C(=O)c2ccco2)CC1`: the inhibition was 2.69%.

Consider `CCN1C(=NCC(C)C)N[C@@H](CCc2ccccc2)[C@H](C(=O)NCC(C)C)[C@H]1C`, for which the inhibition is 53.8% (active).

Consider `O=S(=O)(Nc1ccccc1N1CCOCC1)c1ccc(Cl)s1`, for which the inhibition was 2.47%.

As for `CCOc1ccc(CNC(=O)C2CC(=O)N(C3CCCC3)C2)cc1OC` (stereo unspecified), the inhibition is -5.29%.

Take `Fc1cc(Br)ccc1NC(=S)Nc1cccnc1`: the inhibition is -0.709%.

For `c1ccc(C(c2ccccc2)N2CCN(Cc3nnnn3C3CCCCC3)CC2)cc1`, the inhibition was -5.77%.

For `C[N+]1(CCNC(=O)/C=N/O)CCCCC1`, the inhibition was 54.1% (active).

In the case of `COc1ccc(Cc2nnc(N/N=C/c3ccccc3O)[nH]c2=O)cc1OC`, the inhibition is -1.76%.

For the molecule `Cc1ccc(C(=O)NC(=S)Nc2ccc3[nH]c(=O)[nH]c3c2)cc1C`, the inhibition was -1.4%.

Regarding `CSc1ccc(/C=C2\NC(=O)NC2=O)cc1`, the inhibition was -4.33%.

With `Cc1nnc(N/N=C/c2ccccn2)[nH]c1=O`, the inhibition was 42.1% (active).

`Cc1cc(C)cc(Oc2c(C(F)(F)F)oc3cc(OCC(=O)O)ccc3c2=O)c1`: the inhibition is 9.37%.

Consider `O=C(Nc1ccccc1N1CCOCC1)c1ccc(OCc2cscn2)cc1`, for which the inhibition was 3.65%.

Take `COc1ccc(C)cc1NC(=O)CN1c2cccc3cccc(c23)S1(=O)=O`: the inhibition was -2.73%.

Consider `CC1C(c2ccccc2)=[N+]([O-])C2(CCCC2)N1O` (stereo unspecified), for which the inhibition is 3.6%.

As for `O=C1C2C3C=CC(C4CC34)C2C(=O)N1c1nccs1` (stereo unspecified), the inhibition is 0.014%.

In the case of `O=C(CSc1nccc(=O)[nH]1)Nc1ccc(N2CCOCC2)c(Cl)c1`, the inhibition was 50% (active).

With `CCn1c(SCC(=O)Nc2cccc(F)c2)nnc1-c1cc2cc(Br)ccc2o1`, the inhibition was 49.5% (active).

As for `Cc1sc2nc(CSCC(=O)NC3CCCCC3)[nH]c(=O)c2c1C`, the inhibition is -2.29%.

For `COCCCn1c(SCC(=O)NC2CCCC2)nnc1-c1ccccc1`, the inhibition was 0.169%.

As to `CCOC(=O)c1ccccc1NC(=O)CSc1nc2ccccc2c(=O)[nH]1`, the inhibition was 1.48%.

On to `COc1ccc2[nH]c(C)c(CCN(Cc3cccs3)C(=S)Nc3ccccc3OC)c2c1`, for which the inhibition was -5.52%.

Regarding `COc1cc(/C=N\Nc2ccc([N+](=O)[O-])cn2)ccc1OCC(=O)O`, the inhibition was 71.8% (active).

As to `Cc1cc(SCc2c(F)cccc2Cl)nc(=O)[nH]1`, the inhibition is 1.16%.

Turning to `COc1ccccc1C(CNC(=O)c1cccc(S(=O)(=O)Nc2ccc(F)cc2)c1)N(C)C` (stereo unspecified), the inhibition was -4.98%.

On to `C[n+]1ccc(C(=O)NCc2ccccc2)cc1`, for which the inhibition was 77.2% (active).

Take `CCc1ccc(S(=O)(=O)Nc2cc3c(cc2N2CCCCC2)n(C)c(=O)c(=O)n3C)cc1`: the inhibition is -6.54%.

As for `COc1cccc(NC(=O)CN(C)C(=O)/C=C/c2cc(OC)ccc2OC)c1`, the inhibition is -6.53%.

For the molecule `O=C(N/N=C\c1cc(Br)c(Br)o1)C1COc2ccccc2O1` (stereo unspecified), the inhibition was 13.8%.

For `Cc1nnsc1S(=O)(=O)Cc1ccccc1Cl`, the inhibition is -0.082%.

Regarding `Cc1ccc(-c2ccc(=O)n(CC(=O)NCCCN3CCCCC3)n2)cc1`, the inhibition was -1.5%.

On to `CC(C)Oc1ccc(C(CC(=O)N2CCOCC2)C(C)C)cc1` (stereo unspecified), for which the inhibition was 2.91%.
